What was measured:
Assay in all cases: log2 ratio of Biotin-Ahx-Ub-VS probe labelling (fragment/DMSO); higher = less target engagement (more negative = stronger competition), active = hit call of the paper (q ≤ 0.05, log2 ratio ≤ -1)
Settings in all cases: compound concentration: 200 uM; treatment time: 3 h
[1] = target: USP34 (UniProt Q70CQ2)
In short: (§1)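 Labelled DUBs from HEK293T lysate were NeutrAvidin-enriched, digested with LysC and trypsin, and run by diaPASEF LC-MS/MS. Before that, each 495 µg sample in Tris/CHAPS/IGEPAL buffer with protease inhibitors was treated in triplicate with fragment at 200 µM or vehicle for 3 h, then with Biotin-Ahx-Ub-VS at 0.5 µM final for 1 h. Values are average log2 ratios of fragment over vehicle by unpaired t-test, based on global-median-normalised Spectronaut label-free quantities from proteins with ≥2 unique peptides.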

[2] = target: T1, USP36 (UniProt Q9P275)
T1 sequence (whole entry): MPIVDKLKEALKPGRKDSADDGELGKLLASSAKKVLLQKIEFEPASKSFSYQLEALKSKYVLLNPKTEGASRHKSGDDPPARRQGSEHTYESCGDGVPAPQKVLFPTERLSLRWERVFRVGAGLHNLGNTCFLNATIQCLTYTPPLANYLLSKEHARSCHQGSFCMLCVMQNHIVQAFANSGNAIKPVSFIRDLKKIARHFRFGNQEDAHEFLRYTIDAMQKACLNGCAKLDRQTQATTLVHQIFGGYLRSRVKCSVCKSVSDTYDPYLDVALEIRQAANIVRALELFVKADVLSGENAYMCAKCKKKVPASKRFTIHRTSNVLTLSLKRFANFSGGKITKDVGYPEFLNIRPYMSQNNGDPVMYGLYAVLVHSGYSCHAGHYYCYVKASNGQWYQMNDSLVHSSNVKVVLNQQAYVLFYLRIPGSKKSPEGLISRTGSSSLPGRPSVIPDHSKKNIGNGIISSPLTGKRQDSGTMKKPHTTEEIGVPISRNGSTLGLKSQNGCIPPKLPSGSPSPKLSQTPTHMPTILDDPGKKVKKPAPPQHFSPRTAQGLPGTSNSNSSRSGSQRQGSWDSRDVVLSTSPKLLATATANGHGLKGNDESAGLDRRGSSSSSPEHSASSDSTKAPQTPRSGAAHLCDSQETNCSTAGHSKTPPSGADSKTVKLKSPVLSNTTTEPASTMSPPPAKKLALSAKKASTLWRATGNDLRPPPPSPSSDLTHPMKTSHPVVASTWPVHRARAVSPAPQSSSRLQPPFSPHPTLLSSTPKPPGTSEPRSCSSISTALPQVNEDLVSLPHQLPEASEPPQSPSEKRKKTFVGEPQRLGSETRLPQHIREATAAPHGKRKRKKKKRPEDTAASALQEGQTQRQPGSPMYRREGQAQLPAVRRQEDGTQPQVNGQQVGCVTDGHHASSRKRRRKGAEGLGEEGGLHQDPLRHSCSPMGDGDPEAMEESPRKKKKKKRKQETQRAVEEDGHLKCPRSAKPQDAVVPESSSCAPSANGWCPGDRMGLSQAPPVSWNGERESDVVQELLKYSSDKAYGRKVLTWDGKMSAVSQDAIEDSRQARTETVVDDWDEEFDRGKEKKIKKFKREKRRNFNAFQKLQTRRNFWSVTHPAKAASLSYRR
In short: as §1

[3] = target: T2, USP38 (UniProt Q8NB14)
T2 sequence (whole entry): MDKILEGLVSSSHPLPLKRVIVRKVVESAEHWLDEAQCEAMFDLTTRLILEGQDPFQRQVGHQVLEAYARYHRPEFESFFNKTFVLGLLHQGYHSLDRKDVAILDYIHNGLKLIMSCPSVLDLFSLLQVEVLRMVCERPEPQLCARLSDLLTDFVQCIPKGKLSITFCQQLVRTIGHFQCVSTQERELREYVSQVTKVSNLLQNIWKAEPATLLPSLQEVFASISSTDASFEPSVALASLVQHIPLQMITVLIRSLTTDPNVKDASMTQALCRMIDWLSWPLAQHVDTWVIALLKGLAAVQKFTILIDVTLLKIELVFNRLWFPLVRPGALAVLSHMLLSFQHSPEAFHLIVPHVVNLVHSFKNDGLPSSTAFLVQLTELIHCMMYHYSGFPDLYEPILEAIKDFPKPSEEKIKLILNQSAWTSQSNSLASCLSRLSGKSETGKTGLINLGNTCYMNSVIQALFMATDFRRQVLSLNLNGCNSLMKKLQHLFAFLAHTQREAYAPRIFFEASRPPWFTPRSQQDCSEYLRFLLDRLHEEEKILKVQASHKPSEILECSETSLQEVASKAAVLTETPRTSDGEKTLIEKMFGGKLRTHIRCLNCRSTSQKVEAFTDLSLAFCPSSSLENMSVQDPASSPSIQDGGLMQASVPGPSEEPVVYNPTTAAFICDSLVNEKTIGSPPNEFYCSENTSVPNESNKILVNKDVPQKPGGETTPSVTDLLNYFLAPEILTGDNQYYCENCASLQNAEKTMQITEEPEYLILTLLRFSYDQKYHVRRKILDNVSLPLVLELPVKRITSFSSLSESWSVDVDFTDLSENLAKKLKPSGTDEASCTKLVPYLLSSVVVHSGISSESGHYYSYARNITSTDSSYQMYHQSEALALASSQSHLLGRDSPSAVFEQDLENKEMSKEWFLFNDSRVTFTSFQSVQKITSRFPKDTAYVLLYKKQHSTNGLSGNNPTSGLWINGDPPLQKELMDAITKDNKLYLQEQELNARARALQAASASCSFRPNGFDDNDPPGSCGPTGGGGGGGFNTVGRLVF
In short: as §1

[4] = target: T3, USP39 (UniProt Q53GS9)
T3 sequence (whole entry): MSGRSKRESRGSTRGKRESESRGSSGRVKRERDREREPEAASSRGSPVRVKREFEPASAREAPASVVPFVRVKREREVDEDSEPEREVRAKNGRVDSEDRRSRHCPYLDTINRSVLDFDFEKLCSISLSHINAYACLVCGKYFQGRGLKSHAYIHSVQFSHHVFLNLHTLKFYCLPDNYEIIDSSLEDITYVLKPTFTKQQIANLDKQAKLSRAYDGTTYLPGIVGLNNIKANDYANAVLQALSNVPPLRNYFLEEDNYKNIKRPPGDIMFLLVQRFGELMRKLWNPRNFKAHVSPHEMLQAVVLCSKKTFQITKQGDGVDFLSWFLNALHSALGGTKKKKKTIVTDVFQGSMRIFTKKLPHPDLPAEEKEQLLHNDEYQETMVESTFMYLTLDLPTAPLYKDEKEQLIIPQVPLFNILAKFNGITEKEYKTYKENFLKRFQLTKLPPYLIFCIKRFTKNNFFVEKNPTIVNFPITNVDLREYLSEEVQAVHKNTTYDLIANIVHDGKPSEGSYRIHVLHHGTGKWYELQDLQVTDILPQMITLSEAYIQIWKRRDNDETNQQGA
In short: as §1

[5] = target: T4, USP4 (UniProt Q13107)
T4 sequence (whole entry): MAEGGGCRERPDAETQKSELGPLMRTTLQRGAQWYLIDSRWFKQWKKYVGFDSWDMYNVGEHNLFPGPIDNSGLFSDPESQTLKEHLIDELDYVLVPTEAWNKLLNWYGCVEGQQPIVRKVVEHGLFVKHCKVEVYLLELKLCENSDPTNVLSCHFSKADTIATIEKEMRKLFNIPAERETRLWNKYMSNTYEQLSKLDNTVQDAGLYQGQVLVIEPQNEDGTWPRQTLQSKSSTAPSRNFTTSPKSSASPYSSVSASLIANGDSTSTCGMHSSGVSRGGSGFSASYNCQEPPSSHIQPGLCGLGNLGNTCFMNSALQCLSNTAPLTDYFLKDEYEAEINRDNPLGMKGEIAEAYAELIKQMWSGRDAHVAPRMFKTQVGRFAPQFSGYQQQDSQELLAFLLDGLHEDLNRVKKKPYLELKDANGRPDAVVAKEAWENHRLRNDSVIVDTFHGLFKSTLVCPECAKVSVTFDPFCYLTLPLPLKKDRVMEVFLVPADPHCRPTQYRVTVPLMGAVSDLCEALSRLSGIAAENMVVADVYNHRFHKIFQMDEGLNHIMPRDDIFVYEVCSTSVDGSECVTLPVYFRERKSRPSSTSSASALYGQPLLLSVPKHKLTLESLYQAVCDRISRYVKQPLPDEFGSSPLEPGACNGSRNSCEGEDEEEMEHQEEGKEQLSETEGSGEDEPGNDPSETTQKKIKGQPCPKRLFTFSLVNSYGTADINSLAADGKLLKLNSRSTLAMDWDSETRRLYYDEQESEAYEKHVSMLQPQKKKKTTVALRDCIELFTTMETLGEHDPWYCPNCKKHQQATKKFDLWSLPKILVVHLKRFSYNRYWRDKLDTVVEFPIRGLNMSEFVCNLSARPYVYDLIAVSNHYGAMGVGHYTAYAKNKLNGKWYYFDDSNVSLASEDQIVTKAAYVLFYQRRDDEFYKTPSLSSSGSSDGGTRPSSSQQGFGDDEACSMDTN
In short: as §1

Measured: log2 ratio of Biotin-Ahx-Ub-VS probe labelling

USP34, sequence (Q70CQ2 whole entry, the tested form may be a part): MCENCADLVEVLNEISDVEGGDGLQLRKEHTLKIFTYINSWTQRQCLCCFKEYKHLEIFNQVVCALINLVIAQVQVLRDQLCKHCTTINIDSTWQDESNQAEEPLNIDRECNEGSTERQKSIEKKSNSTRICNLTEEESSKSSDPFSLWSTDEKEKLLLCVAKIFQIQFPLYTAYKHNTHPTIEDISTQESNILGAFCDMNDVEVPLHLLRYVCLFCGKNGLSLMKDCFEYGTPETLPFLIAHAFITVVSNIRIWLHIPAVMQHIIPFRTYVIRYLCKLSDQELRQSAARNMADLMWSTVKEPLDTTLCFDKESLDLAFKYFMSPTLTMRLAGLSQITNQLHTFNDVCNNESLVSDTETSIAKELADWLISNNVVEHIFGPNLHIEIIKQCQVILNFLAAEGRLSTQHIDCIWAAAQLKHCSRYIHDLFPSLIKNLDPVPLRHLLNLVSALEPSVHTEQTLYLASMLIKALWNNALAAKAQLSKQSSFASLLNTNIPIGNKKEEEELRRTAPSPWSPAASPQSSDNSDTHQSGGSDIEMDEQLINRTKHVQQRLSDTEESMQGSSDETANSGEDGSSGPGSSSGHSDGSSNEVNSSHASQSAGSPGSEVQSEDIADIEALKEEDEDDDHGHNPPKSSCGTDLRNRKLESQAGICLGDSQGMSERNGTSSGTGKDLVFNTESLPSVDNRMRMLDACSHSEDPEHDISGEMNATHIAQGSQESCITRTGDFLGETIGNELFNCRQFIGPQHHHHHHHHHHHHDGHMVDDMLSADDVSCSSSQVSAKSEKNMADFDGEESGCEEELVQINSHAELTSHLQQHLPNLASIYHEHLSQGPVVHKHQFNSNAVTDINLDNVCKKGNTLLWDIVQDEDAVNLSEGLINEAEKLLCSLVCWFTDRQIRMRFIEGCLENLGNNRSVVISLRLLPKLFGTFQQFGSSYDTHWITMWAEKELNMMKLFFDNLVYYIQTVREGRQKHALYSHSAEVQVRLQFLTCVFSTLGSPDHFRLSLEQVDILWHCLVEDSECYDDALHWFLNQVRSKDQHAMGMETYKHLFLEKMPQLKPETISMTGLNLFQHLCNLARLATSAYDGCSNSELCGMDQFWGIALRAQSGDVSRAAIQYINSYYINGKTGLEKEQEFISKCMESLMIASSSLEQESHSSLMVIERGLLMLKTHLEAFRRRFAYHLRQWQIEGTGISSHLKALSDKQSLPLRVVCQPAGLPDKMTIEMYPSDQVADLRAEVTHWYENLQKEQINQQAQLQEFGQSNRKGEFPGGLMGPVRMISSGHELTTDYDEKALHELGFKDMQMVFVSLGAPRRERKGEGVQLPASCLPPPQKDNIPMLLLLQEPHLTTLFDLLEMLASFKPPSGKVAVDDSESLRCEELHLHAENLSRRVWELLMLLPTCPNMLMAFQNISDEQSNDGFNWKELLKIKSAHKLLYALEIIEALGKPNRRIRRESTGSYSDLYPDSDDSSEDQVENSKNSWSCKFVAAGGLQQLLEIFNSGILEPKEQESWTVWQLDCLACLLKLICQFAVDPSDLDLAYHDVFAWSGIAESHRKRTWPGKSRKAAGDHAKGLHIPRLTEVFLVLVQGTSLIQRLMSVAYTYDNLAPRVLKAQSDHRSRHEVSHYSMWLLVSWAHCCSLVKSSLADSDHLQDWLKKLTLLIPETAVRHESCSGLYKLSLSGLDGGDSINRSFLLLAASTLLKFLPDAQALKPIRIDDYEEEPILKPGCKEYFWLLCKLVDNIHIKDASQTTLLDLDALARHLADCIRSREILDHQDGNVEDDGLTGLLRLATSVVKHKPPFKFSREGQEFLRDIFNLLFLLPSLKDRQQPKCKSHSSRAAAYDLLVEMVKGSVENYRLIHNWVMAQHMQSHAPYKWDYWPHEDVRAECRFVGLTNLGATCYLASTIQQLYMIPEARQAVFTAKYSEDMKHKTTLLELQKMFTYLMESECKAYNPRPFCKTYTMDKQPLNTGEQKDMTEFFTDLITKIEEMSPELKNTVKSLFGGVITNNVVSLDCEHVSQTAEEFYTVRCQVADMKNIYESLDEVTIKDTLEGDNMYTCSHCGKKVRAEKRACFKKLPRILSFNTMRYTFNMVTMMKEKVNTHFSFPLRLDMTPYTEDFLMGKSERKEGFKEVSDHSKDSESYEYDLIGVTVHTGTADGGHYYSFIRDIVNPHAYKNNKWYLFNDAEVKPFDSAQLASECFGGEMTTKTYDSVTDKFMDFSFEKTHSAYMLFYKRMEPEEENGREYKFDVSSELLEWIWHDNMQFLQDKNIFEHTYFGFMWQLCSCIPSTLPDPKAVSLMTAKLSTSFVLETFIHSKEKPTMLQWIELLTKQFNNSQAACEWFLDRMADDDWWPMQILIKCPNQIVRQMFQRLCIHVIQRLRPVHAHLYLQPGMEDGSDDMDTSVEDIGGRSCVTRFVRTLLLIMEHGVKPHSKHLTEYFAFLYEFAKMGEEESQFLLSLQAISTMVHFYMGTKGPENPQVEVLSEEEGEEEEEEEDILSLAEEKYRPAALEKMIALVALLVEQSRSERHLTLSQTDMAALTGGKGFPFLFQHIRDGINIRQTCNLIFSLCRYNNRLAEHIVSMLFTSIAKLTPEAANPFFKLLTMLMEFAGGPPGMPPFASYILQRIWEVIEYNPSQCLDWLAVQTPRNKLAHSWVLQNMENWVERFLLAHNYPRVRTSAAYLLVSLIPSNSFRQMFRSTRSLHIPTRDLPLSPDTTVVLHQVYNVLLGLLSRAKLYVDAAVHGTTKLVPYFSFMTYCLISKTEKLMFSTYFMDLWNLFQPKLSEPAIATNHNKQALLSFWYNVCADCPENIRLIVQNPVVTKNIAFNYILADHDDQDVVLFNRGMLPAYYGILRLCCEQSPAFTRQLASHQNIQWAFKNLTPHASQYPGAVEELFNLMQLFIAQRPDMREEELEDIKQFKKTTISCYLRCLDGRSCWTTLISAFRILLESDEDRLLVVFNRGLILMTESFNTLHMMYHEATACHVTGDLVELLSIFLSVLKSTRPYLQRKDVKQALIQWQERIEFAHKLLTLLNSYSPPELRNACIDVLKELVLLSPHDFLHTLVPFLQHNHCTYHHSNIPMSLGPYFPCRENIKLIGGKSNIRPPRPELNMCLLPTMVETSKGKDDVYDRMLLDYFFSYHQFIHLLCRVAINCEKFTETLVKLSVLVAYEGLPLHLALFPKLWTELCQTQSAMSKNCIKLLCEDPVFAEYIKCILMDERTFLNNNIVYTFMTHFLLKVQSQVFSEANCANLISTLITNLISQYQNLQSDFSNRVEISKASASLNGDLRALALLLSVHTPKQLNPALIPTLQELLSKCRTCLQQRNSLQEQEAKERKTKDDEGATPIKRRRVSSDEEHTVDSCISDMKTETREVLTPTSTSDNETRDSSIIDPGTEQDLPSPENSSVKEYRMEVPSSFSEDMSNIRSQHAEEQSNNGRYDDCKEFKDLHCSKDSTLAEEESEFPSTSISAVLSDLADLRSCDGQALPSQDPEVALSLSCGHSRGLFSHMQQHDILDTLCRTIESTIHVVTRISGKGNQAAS

Cl.O=C(CCl)N[C@H]1C[C@@H](n2cccn2)C1
inactive: [1] -0.109 | [2] 0.0625 | [3] 0.192 | [4] 0.31 | [5] -0.0753
